From PubChem
ssDAF-12 act: activators of S. stercoralis DAF-12 nuclear receptor; HEK293 ssDAF-12/GRIP1 lit1-tk-luc reporter, luminescence; % of 3 µM dafachronic acid response; activation, % at 6.8 µM; 370,000 tested, 1% active;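 active = activation above the mean over all tested compounds plus 3 SD, cut at about 0.9% in these data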;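 also: 0% = DMSO-only wells and 100% = 3 µM delta7-dafachronic acid wells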
DAX1 inh-1: NR0B1 (DAX1) inhibition | P51843 | HEK293 Gal4-DAX1 luciferase reporter, luminescence | inhibition, % at 6.75 µM | 340,000 tested, 0.99% active | AID 504766;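 active = inhibition above the mean over all tested compounds plus 3 SD, cut at about 4.2% in these data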;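 also: 0% = DAX1-transfected cells with DMSO and 100% = empty-vector control cells with DMSO; inhibition shows as a rise in luminescence from relieved DAX1 repression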
Target sequence (P51843 207-470 limits assumed): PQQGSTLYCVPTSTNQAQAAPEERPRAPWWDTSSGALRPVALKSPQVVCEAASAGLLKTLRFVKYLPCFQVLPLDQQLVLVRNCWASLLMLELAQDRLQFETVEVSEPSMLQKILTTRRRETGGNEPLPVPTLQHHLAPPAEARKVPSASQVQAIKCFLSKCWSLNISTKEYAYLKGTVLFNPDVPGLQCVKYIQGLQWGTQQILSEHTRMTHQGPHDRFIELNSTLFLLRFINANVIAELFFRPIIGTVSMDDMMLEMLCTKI
DAX1 inh-2: blocks DAX1 repression of SF-1 activated StAR promoter; 370,000 tested, 1.1% active; HEK293T StAR-luciferase reporter, SF-1/DAX-1 repression relief; AID 652010; inhibition, % at 6.8 µM;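 active = inhibition above the mean over all tested compounds plus 3 SD, cut at about 3.6% in these data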;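 also: 0% = DAX-1 cells with DMSO and 100% = cells lacking DAX-1 with DMSO; higher inhibition means more luminescence from relief of DAX-1 repression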
hgDAF12 agonist: activates the H. glycines DAF-12 receptor ligand-binding domain | 370,000 tested, 1.8% active | AID 687014 | activation, % at 6.8 µM | HEK293 GAL4-hgDAF12 UAS-luciferase reporter, agonist luminescence; normalized to butyrate control;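 active = activation above a cutoff set at the mean of all screened compounds plus 3 SD, cut at about 10% in these data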;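 also: 0% = DMSO wells and 100% = sodium butyrate wells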
hcDAF12 agonist: activates DAF-12 receptor from parasite H. contortus | activation, % at 6.8 µM | 370,000 tested, 1.4% active | HEK293 hcDAF-12 lit1-tk-luc reporter, luminescence; 0% DMSO, 100% Δ7-dafachronic acid;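 active = activation above the mean of all tested compounds plus 3 SD, cut at about 5.5% in these data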;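 also: 100% = response to 3 µM Δ7-dafachronic acid high control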
Starred values were filed as active, the others as inactive; . = no result shown. Hits are enriched below; roughly 4.1% of the tested compounds scored in any of these assays.

SMILES	ssDAF-12 act	DAX1 inh-1	DAX1 inh-2	hgDAF12 agonist	hcDAF12 agonist
COc1cc(C=O)ccc1OCc1ccccc1Br	0	-1	1	5	6.2*
N#C/C(=C\c1ccc(N2CCOCC2)o1)C(=O)NCC1CCCO1 (centres undefined)	12*	-1	0	1	-2
CC(C)C(NC(=O)[C@H](Cc1ccccc1)NC(=O)OCc1ccccc1)P(=O)(O)OC(Cc1ccccc1)C(=O)O (some centres undefined)	-1	.	.	1	0
CCOC(=O)[C@]12CCCCC/C=C\1N(Cc1ccc(OC)cc1)C(=O)[C@H]2CC(=O)NCc1cccc(C(F)(F)F)c1	-2	.	0	-1	0
Nc1c(C(=O)N2CCCCC2)sc2nc3c(cc12)CCCC3	0	0	3	12*	5
COc1ccc(C#Cc2c(-c3ccccc3OC)oc3ccccc23)cc1	-1	.	0	1	-1
CCOC(=O)C1CCCN(CC(=O)c2c[nH]c3ccc(C)cc23)C1 (centres undefined)	1.3*	.	0	2	2
Cc1ccccc1NC(=O)C1COc2ccccc2O1 (centres undefined)	0	2	0	2	0
Cc1ccc(-n2c(SCC(=O)Nc3cccc4ccccc34)nnc2-c2ccccc2)cc1	0	.	-1	1	-1
CCN(CC)C(=O)O[C@H]1CC[C@@]23CCCN2C(=O)CCC[C@H]3[C@H]1C	-1	.	.	-1	-2
CCOc1cccc2sc(NC(=O)CC)nc12	-1	0	0	-1	-3
COc1ccc(C(=O)NCC(=O)OCC(=O)Nc2sccc2C#N)cc1OC	1.1*	6.4*	1	5	4
O=S1(=O)c2ccc(Br)cc2OC[C@@H](Cc2ccccc2)N1Cc1cn(CC2CCCCC2)nn1	-1	.	1	-4	-2
COc1ccc(N2CCN(CC(=O)Nc3ccc(C)cc3)CC2)cc1	-1	0	0	0	-2
COc1cccc(NC(=O)Nc2nc(SC)ns2)c1	0	7.2*	2	12*	4
Fc1ccc2nc(Nc3nc4c(F)cc(F)cc4s3)sc2c1	1	0	0	1	4
[O-]C(=C(C(=S)Nc1cccc2ccccc12)[n+]1ccccc1)c1ccc2c(c1)OCCO2	.	-4	.	.	.
CC(C)(C)Nc1nc2cc([N+](=O)[O-])ccc2o1	-1	0	0	0	0
COc1ccc(S(=O)(=O)Nc2cc(Cl)ccc2OC)cc1	2.7*	-1	-2	4	-1
CCN(CC)c1ccc(C=NCCc2ccc(S(N)(=O)=O)cc2)cc1	1.0*	0	-1	-2	4
COc1ccc(/C=C/C(=O)Nc2cc(C)nn2-c2nc3ccccc3n2Cc2cccc([N+](=O)[O-])c2)cc1	1.0*	2	2	3	4
CCOC(=O)[C@@]12CCC3=C1N(CCC3)C(=O)[C@H](CC(=O)N1CCN(C(=O)C3CC3)CC1)C2	0	.	-1	-2	-1
CCSc1nnc(Cc2cc(=O)[nH]c(=O)[nH]2)n1-c1ccc(F)cc1	-1	1	0	0	3
COc1cccc(NC(=O)Nc2ccccc2Br)c1	-1	2	1	11*	-2
CC(C)c1ccc(C(=O)NN2C(=O)C3CCCCC3C2=O)cc1 (centres undefined)	-1	2	3.8*	11*	5
SMILES	ssDAF-12 act	DAX1 inh-1	DAX1 inh-2	hgDAF12 agonist	hcDAF12 agonist
CC(C)CCN1C(Nc2ccccc2)=NC[C@@H]1CC(C)C	0	1	-1	1	6.3*
NC(Cc1ccc(Cl)cc1)c1csc(Nc2ccc(S(N)(=O)=O)cc2)n1 (centres undefined)	-1	.	4.3*	-1	0
Cn1cncc1C(=O)c1ccccc1	1.1*	2	-1	0	2
CCOC(=O)C1CCN(C(=O)c2cc(COc3ccc(F)cc3F)on2)CC1	1	2	3	12*	2
CC(NC(=O)C(=O)N/N=C\c1cccc([N+](=O)[O-])c1)c1ccccc1 (centres undefined)	-1	5.0*	0	0	0
O=C(NCc1cccnc1)c1ccc2c(c1)N(Cc1ccccc1)CCS2	-1	6.0*	1	-1	-3
OC(c1ccccc1)(c1ccccc1)C1CCN(CCCOc2cccnc2)CC1	-2	.	1	0	1
COCCNc1cnn(-c2ccccc2)c(=O)c1Cl	-2	4.9*	0	1	2
